Laboratory results from PubChem BioAssay AID1159580 (chemical genetic matrix, 2015).
Where “and” joins values, the source holds several entries; their conditions need not be identical. Equal entries are not always repeated. The whole screen tested about 5,500 compounds, of which about 2,000 (36%) were called active. Not shown: some 18% with an inconclusive outcome. Cut-off read from the data, not from the text of the source: active = normalized growth mostly below about 0.91 (no sharp cut-off); inconclusive = no clear call, values can overlap the other calls; inactive = mostly above about 0.92. Some of the results follow.

Test: chemical genetic growth profiling, strain panel (AID 1159580);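 note: tested at 20 µM; growth read once vehicle control cultures reached saturation at 30 °C; 1 = growth at the plate median or of vehicle wells; lower values mean less growth of the strain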
Conditions: S. cerevisiae deletion strains, growth OD

Measured: normalized growth

CC(Cc1cccc(C(F)(F)F)c1)NCCOC(=O)c1ccccc1 (configuration not stated)
0.833 (active) and 0.974 (inactive): locus YHR030C, strain SLT2, stronger effect = lower value
inactive: locus YAL013W, strain DEP1, stronger effect = lower value 0.98 | locus YAL030W, strain snc1, stronger effect = lower value 0.964 | locus YBL061C, strain skt5, stronger effect = lower value 0.968 | locus YBR009C, strain hhf1, stronger effect = lower value 0.953 | locus YBR023C, strain chs3, stronger effect = lower value 0.936 | locus YBR171W, strain sec66, stronger effect = lower value 0.975 | locus YBR229C, strain ROT2, stronger effect = lower value 1.01 | locus YBR231C, strain swc5, stronger effect = lower value 0.948 | locus YBR279W, strain paf1, stronger effect = lower value 0.964 | locus YCL011C, strain gbp2, stronger effect = lower value 0.971 | locus YCL016C, strain dcc1, stronger effect = lower value 0.969 | locus YCL029C, strain bik1, stronger effect = lower value 1.03 | locus YCL061C, strain MRC1, stronger effect = lower value 0.978 | locus YCL069W, strain vba3, stronger effect = lower value 0.967 | locus YCR088W, strain abp1, stronger effect = lower value 0.994 | locus YDL005C, strain med2, stronger effect = lower value 0.999 | locus YDL035C, strain GPR1, stronger effect = lower value 0.917 | locus YDL040C, strain nat1, stronger effect = lower value 0.994 | locus YDL074C, strain BRE1, stronger effect = lower value 0.914 | locus YDL101C, strain DUN1, stronger effect = lower value 0.996 | locus YDL134C, strain PPH21, stronger effect = lower value 0.958 | locus YDL185W, strain tfp1, stronger effect = lower value 1.02 | locus YDL192W, strain arf1, stronger effect = lower value 0.988 | locus YDR001C, strain nth1, stronger effect = lower value 0.992 | locus YDR101C, strain arx1, stronger effect = lower value 0.999 | locus YDR137W, strain rgp1, stronger effect = lower value 0.916 | locus YDR150W, strain NUM1, stronger effect = lower value 0.997 | locus YDR159W, strain sac3, stronger effect = lower value 0.995 | locus YDR162C, strain NBP2, stronger effect = lower value 0.945 | locus YDR195W, strain ref2 1.01 | locus YDR297W, strain sur2, stronger effect = lower value 0.973 | locus YDR318W, strain mcm21, stronger effect = lower value 0.963 | locus YDR334W, strain swr1, stronger effect = lower value 0.997 | locus YDR335W, strain msn5, stronger effect = lower value 0.959 | locus YDR392W, strain spt3, stronger effect = lower value 1.03 | locus YDR502C, strain sam2, stronger effect = lower value 0.974 | locus YEL003W, strain gim4, stronger effect = lower value 0.924 | locus YEL037C, strain rad23, stronger effect = lower value 0.973 | locus YEL061C, strain CIN8 (second series), stronger effect = lower value 0.988 | locus YEL061C, strain CIN8, stronger effect = lower value 0.993 | locus YER016W, strain bim1, stronger effect = lower value 1 | locus YER110C, stronger effect = lower value 1.01 | locus YER111C, strain swi4, stronger effect = lower value 0.997 | locus YER155C, strain BEM2 (second series), stronger effect = lower value 0.934 | locus YER155C, strain BEM2, stronger effect = lower value 1.02 | locus YER167W, strain BCK2, stronger effect = lower value 0.985 | locus YGL078C, strain dbp3, stronger effect = lower value 1.01 | locus YGL086W, strain mad1, stronger effect = lower value 0.953 | locus YGL167C, strain pmr1, stronger effect = lower value 0.991 | locus YGL173C, strain kem1, stronger effect = lower value 0.919 | locus YGL227W, strain vid30, stronger effect = lower value 0.995 | locus YGL240W, strain doc1, stronger effect = lower value 0.945 | locus YGL248W, strain PDE1, stronger effect = lower value 0.957 | locus YGL253W, strain hxk2, stronger effect = lower value 0.96 | locus YGR078C, strain PAC10, stronger effect = lower value 0.921 | locus YGR135W, strain pre9, stronger effect = lower value 0.914 | locus YGR252W, strain gcn5, stronger effect = lower value 0.923 | locus YHR013C, strain ard1, stronger effect = lower value 0.963 | locus YHR027C, strain rpn1, stronger effect = lower value 0.941 | locus YHR079C, strain IRE1 (second series), stronger effect = lower value 1 | locus YHR079C, strain IRE1, stronger effect = lower value 0.981 | locus YHR094C, strain hxt1, stronger effect = lower value 1.02 | locus YHR129C, strain ARP1, stronger effect = lower value 1 | locus YHR142W, strain chs7, stronger effect = lower value 0.925 | locus YHR200W, strain rpn10, stronger effect = lower value 0.996 | locus YIL066C, strain RNR3, stronger effect = lower value 0.962 | locus YIL073C, strain SPO22, stronger effect = lower value 1.14 | locus YIL125W, strain kgd1, stronger effect = lower value 1.02 | locus YIR030C, strain dcg1, stronger effect = lower value 1 | locus YJL092W, strain hpr5, stronger effect = lower value 0.953 | locus YJL095W, strain BCK1 (second series), stronger effect = lower value 0.954 | locus YJL115W, strain asf1, stronger effect = lower value 0.979 | locus YJL129C, strain trk1, stronger effect = lower value 0.997 | locus YJL134W, strain LCB3, stronger effect = lower value 1 | locus YJL154C, strain vps35, stronger effect = lower value 0.986 | locus YJL164C, strain tpk1, stronger effect = lower value 0.953 | locus YJL166W, strain qcr8, stronger effect = lower value 0.943 | locus YJL168C, strain set2, stronger effect = lower value 1 | locus YJL187C, strain SWE1 (second series), stronger effect = lower value 0.923 | locus YJL187C, strain SWE1, stronger effect = lower value 0.978 | locus YJR043C, strain POL32, stronger effect = lower value 1.04 | locus YJR066W, strain TOR1, stronger effect = lower value 0.879
0.614 (active) and 0.976 (inactive): locus YJL095W, strain BCK1, stronger effect = lower value
active: locus YAL021C, strain ccr4, stronger effect = lower value 0.853 | locus YAL026C, strain drs2, stronger effect = lower value 0.582 | locus YBR021W, strain FUR4, stronger effect = lower value 0.513 | locus YDR069C, strain doa4, stronger effect = lower value 0.845 | locus YDR388W, stronger effect = lower value 0.811 | locus YER015W, strain faa2, stronger effect = lower value 0.899 | locus YFR010W, strain ubp6, stronger effect = lower value 0.831 | locus YGR229C, strain SMI1, stronger effect = lower value 0.612
